± gives the standard deviation of the averaged measurements. Whole data set: some 33,000 sequences, median “E-score (dimensionless, -0.5 to 0.5)” near -0.046, cut for the highest 2% near 0.36. For the sample, the highest values were picked, then their nearest neighbours and some sequences at random.
tested on: T1, SpTbr T-box DNA-binding domain (GST fusion); assay: PBM E-score of 8-mer (E-score (dimensionless, -0.5 to 0.5)); Tbr is Tbrain of the sea star Patiria miniata (Pm) or the sea urchin Strongylocentrotus purpuratus (Sp); higher = stronger binding preference; conditions: the construct has about 5 more residues each side
T1 sequence: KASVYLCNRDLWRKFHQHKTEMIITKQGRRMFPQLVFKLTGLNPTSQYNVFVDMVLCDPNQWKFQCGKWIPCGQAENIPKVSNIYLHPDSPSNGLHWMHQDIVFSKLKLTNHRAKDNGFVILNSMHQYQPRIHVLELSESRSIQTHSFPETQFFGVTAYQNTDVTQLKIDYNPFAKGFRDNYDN
Outline: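 Expression of GST-fused Tbr T-box DNA-binding domains, each holding the full T-box plus roughly five flanking residues, was carried out in BL21 E. coli at 20 °C, with purification by glutathione affinity chromatography. Universal Agilent arrays made double-stranded by primer extension were incubated with the protein at 200 nM in PBS (pH 7.5), then scanned and quantified. All ungapped 8-mers were scored from probe intensities, and each received an enrichment E-score from the Universal PBM Analysis Suite, averaged over duplicate arrays.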

Sequence	PBM E-score of 8-mer
GACGTGAC	0.235 ± 0.032
GCAGCGAA	0.104 ± 0.068
GACCTTAC	-0.286 ± 0.0076
AGCGTCAC	0.3328 ± 0.0021
CAGTGTTC	0.0165 ± 0.024
CATCCTGG	-0.0597 ± 0.01
AATGTTAT	0.0346 ± 0.014
AAAGATCT	-0.1 ± 0.035
AGCGCACG	0.137 ± 0.04
AAGGCGTA	0.153 ± 0.028
GACTGTCA	0.144 ± 0.037
TACACGAA	-0.0857 ± 0.046
CACAATCC	0.0504 ± 0.056
GAACTCGA	0.194 ± 0.051
ACGGTGTC	0.271 ± 0.051
ACAAGGTG	0.425 ± 0.0045
AGTAAATA	-0.121 ± 0.066
ACCCTTGA	-0.0396 ± 0.029
GTGCGATA	0.427 ± 0.0042
CCTCACAG	0.149 ± 0.032
CTAATAGC	0.0334 ± 0.069
ATTGTGGA	0.0374 ± 0.11
GATCGAGA	0.00394 ± 0.097
ACAGGTGC	0.436 ± 0.013
CGTGTGTC	0.172 ± 0.058

Sequence	PBM E-score of 8-mer
ACTAACAA	0.152 ± 0.039
CGGAATGC	-0.214 ± 0.051
CGACCCGA	-0.0816 ± 0.051
TATGATAA	-0.00343 ± 0.017
CGACCATC	0.0183 ± 0.023
CGTTCACA	0.418 ± 0.0069
GCGTGAAC	0.456 ± 0.0075
AGGACTAT	-0.234 ± 0.035
CTGCGTGA	0.172 ± 0.033
AGTGTTGC	0.346 ± 0.0099
AATCTGAG	0.0009 ± 0.0013
AATTCACA	0.297 ± 0.035
GGGCGTAA	0.131 ± 0.047
ACCCCCTG	0.0826 ± 0.062
ACGTGTTG	0.367 ± 0.00092
CTATGAGC	-0.1 ± 0.02
AACACCCC	0.39126 ± 9.9e-05
AGCTGTCG	0.263 ± 0.013
GAATCTTA	-0.197 ± 0.05
CACACCCA	0.421 ± 0.02
ACAACACC	0.424 ± 0.011
ACGTGCCA	0.361 ± 0.033
AGCAACAA	0.1945 ± 0.00053
CAGAGCTC	-0.265 ± 0.01
CGTTCACC	0.0843 ± 0.012

Sequence	PBM E-score of 8-mer
CGGCGCGA	0.3178 ± 0.00058
ATCGTTGC	-0.00439 ± 0.021
GTCGTCAC	0.337 ± 0.025
AACTCTGC	0.164 ± 0.011
ATGACAAC	0.222 ± 0.017
ATCGCGAC	0.271 ± 0.036
CTAGGTGA	0.356 ± 0.026
ATCACATC	0.109 ± 0.02
CTTTCACC	0.0179 ± 0.03
AAGACGAT	-0.0524 ± 0.029
ACTGCGAA	0.332 ± 0.018
ATGGACAA	0.101 ± 0.003
GGTGCCTA	0.0923 ± 0.1
GTGTCAAA	0.444 ± 0.0081
ATGTCACA	0.3087 ± 0.00058
AGTTCCAT	0.00979 ± 0.0044
AACTGACT	-0.141 ± 0.043
CGCAAGGA	-0.051 ± 0.018
CAGAGCGC	-0.00751 ± 0.044
CTCACTGC	0.0922 ± 0.076
CGTGTTAA	0.409 ± 0.0099
CACCTCGC	0.439 ± 0.012
AAGGTGCC	0.364 ± 0.0073
CTGTGACA	0.31 ± 0.011
CACCTCTC	0.421 ± 0.022

Sequence	PBM E-score of 8-mer
AGTGCCAC	0.25 ± 0.013
AGAGGTGG	0.285 ± 0.031
GCTTAGGA	-0.107 ± 0.059
CTGAACAC	-0.0318 ± 0.035
ATTCACCG	0.0187 ± 0.041
GATGCGAC	0.216 ± 0.022
AAGGGAAA	-0.289 ± 0.05
AGGTGGCG	0.401 ± 0.011
CCGTGCCC	-0.244 ± 0.013
CTTGACAA	0.323 ± 0.011
ACTGTTAA	0.261 ± 0.036
GAGACACA	0.15 ± 0.01
GCACACGA	-0.113 ± 0.11
ACACTCAG	0.232 ± 0.042
AAGAGAGA	-0.141 ± 0.03
CACTTAGG	0.117 ± 0.04
AGGTGCGG	0.429 ± 0.025
ATGCTCCG	-0.0668 ± 0.061
CGTGTGGA	0.306 ± 0.0073
GGAGTCAA	-0.0304 ± 0.04
AATCGCGT	0.194 ± 0.039
CAGGTGAC	0.425 ± 0.013
AGATCACA	0.342 ± 0.02
AAAGGTGT	0.469 ± 0.0063
AAGGAGGG	-0.0491 ± 0.018

Sequence	PBM E-score of 8-mer
AGTGACGA	0.329 ± 0.029
GCCCCTGA	-0.091 ± 0.031
GATACCCC	-0.273 ± 0.041
CTTTCAAA	-0.203 ± 0.0062
CACCTTGC	0.389 ± 0.013
CGCGCTAA	0.338 ± 0.0063
CGTGTCAA	0.4367 ± 0.0011
ACTCTTTG	0.221 ± 0.066
ATGTGGAA	0.0153 ± 0.034
CACACCGG	0.175 ± 0.059
CTTCGCTC	-0.00285 ± 0.036
AACACCGC	0.299 ± 0.018
GCCGGATA	-0.321 ± 0.0046
CGTTTCAA	-0.029 ± 0.015
CCGCAAGG	-0.0599 ± 0.044
GCCGTGAC	0.199 ± 0.011
CAGGGATC	-0.17 ± 0.046
AAAAGTGA	0.169 ± 0.069
AGACCTTC	-0.26 ± 0.016
AGCTTTCA	-0.132 ± 0.045
AAGGGTAA	-0.088 ± 0.0016
CACCTACA	0.371 ± 0.014
CAGGTGGC	0.323 ± 0.0069
ACACTTTC	0.402 ± 0.027
ACGAAAGT	0.00641 ± 0.0039

Sequence	PBM E-score of 8-mer
ACGTGCGA	0.4353 ± 0.0022
GATGCCTA	-0.279 ± 0.11
ACCTGTCG	0.37 ± 0.011
GTCACCTA	0.392 ± 0.017
CGAGATAC	-0.0218 ± 0.054
CACCTAAA	0.3188 ± 0.00098
CCACATCC	-0.0299 ± 0.14
CGCACAGC	0.122 ± 0.012
GCAGGTGA	0.414 ± 0.011
ACCAATGA	-0.0571 ± 0.11
GTGCTAAA	0.384 ± 0.026
AGACTGAT	-0.168 ± 0.062
CGTGACGC	0.192 ± 0.033
CACTTGTC	0.375 ± 0.012
TAGTGCCA	0.195 ± 0.009
GGTGTAGA	0.35 ± 0.009
CATGAGTC	-0.08024 ± 0.00076
GGCGTGAC	0.388 ± 0.0071
GGGGCGCA	-0.227 ± 0.038
GGTGCTAC	0.42 ± 0.007
CGTGCGAG	0.373 ± 0.018
GCCTTCGC	0.296 ± 0.0037
ACAGCTCC	0.157 ± 0.0081
AATCCCAC	0.151 ± 0.013
CAAAGGTG	0.3923 ± 0.00076

Sequence	PBM E-score of 8-mer
ACAGTGTC	0.213 ± 0.0024
AAACATTG	0.0255 ± 0.053
GCGAGAAC	0.393 ± 0.0087
CACTTCAG	0.269 ± 0.049
CACACATG	0.383 ± 0.021
ATTAACAA	0.14 ± 0.023
GCTTACAC	0.219 ± 0.012
AGCAGAGA	-0.259 ± 0.039
GGCAACAA	0.13 ± 0.019
AGGTGGGG	0.238 ± 0.056
ACAGGTGA	0.373 ± 0.0074
CTCGAGAC	-0.0685 ± 0.051
CATGCCCC	-0.219 ± 0.047
GAGTGCAA	0.0398 ± 0.012
CCACCTTA	0.213 ± 0.01
AGTTACTG	-0.0684 ± 0.048
GAACTAAC	0.135 ± 0.023
AGTTGTGA	0.407 ± 0.0049
GTCAACAA	0.333 ± 0.0095
AGGCGAGC	-0.233 ± 0.11
AGTTGTTA	0.369 ± 0.04
CTGACAGC	0.318 ± 0.0042
TGCGCTAA	0.191 ± 0.035
AAAGGTGA	0.316 ± 0.0022
CTCAACAC	0.269 ± 0.022

Sequence	PBM E-score of 8-mer
AGATCTCA	0.098 ± 0.054
CGTGCCTA	-0.0792 ± 0.002
CGCGACAC	0.35396 ± 0.00035
CAAGAACG	-0.267 ± 0.011
AGCTGCCA	0.111 ± 0.099
AATATCAT	-0.161 ± 0.0081
GGGCGCGA	0.422 ± 0.031
GTGTCATA	0.404 ± 0.022
CACAACAG	0.198 ± 0.0064
ACACTTCG	0.409 ± 0.0085
AACACATG	0.336 ± 0.046
CACAACAC	0.3898 ± 0.0017
ACGAAAGA	-0.0823 ± 0.0021
TATGTGAA	0.17 ± 0.07
CTCGCATC	0.129 ± 0.052
CACCTAGC	0.40555 ± 0.00015
ACCACCAT	0.108 ± 0.082
CACACACA	0.3384 ± 0.00066
GTCGCAAA	0.0958 ± 0.038
CTGTCATA	0.122 ± 0.036
ATGGGAGC	-0.168 ± 0.01
ACGCTTAA	0.11 ± 0.0092
AATTCAGC	-0.016 ± 0.024
GTGTTAAA	0.395 ± 0.026
AAGCGCGC	0.0762 ± 0.0076

Sequence	PBM E-score of 8-mer
AGGCAGAT	-0.0669 ± 0.075
CGGCGCTA	0.152 ± 0.019
AACTGTGG	0.128 ± 0.0018
AACTAATG	-0.0496 ± 0.012
CAACTCTA	-0.0379 ± 0.031
ATTCTGTC	0.04 ± 0.016
CACTCAAG	0.106 ± 0.095
ATAGTGTA	0.0763 ± 0.038
CTCGCGAG	0.284 ± 0.03
AGTAACAC	0.3552 ± 0.0029
AAGCGAGG	0.115 ± 0.03
GAAGTGTC	0.42864 ± 0.00011
CAAGGTTC	0.047 ± 0.016
CCTGGGCG	0.118 ± 0.03
TACCCGGA	-0.128 ± 0.15
AAGGTGAG	0.445 ± 0.014
ACACATCC	0.388 ± 0.024
CGGCCGAA	-0.16 ± 0.027
ACTCGCAT	-0.00696 ± 0.059
ATCACCCC	0.232 ± 0.013
ATGTGAAC	0.203 ± 0.012
AGGTAAAA	-0.0157 ± 0.037
ACTGCCTA	-0.14 ± 0.028

Source: the supplement of paper PMC4166925
